# From PubChem BioAssay
# An excerpt weighted towards active compounds, which were near 3.6% of everything screened.
# Nrf2 block = Nrf2 qHTS screen for inhibitors; A549 ARE-Fluc reporter, luciferase luminescence, 18-24 h; Potency, µM (series often up to 46 µM), without a hit: at the highest dose activity change, negative = inhibition, hits mostly inhibitors; 360,000 tested, 2.1% active; AID 504444, 2011; further: on the % scale 0 is the no-effect control and ±100 the full control effect; nearly all actives have a fitted effect of over 60% in size
#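 Nrf2 function is reported as luminescence of an ARE-controlled luciferase in A549 cells. Compounds were tested at several concentrations, and a CellTiter-Fluor read on the same wells flagged cytotoxicity.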
# TGFb SMAD3 inh = qHTS for Inhibitors of TGF-b. HepG2 CAGA-GFP TGF-b/SMAD3 reporter, GFP fluorescence, 18 h; TGF-beta stimulated, 500 pg/mL final. Potency, µM (top dose mostly 46.1 µM), without a hit: at the highest dose activity, negative = inhibition, actives largely listed as inhibitors. 410,000 tested, 1.2% active. AID 588855, 2011; further: on the % scale 0 is the no-effect control and ±100 the full control effect; nearly all actives have a fitted effect of over 65% in size
#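 Inhibition of TGF-beta-driven CAGA-GFP reporter expression in HEPG2 cells is measured by cellular GFP fluorescence after 18 h stimulation with 500 pg/mL recombinant TGF-beta in 1% FBS medium at 37 degrees C.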
# Nrf2 activator = qHTS of Nrf2 Activators. AREc32 ARE-luciferase reporter (MCF7-derived line), luminescence, 24 h. Potency, µM (titrated, usually from 46.1 µM), for inactives: at the top dose activation, most hits filed as activators. 410,000 tested, 0.31% active; further: % of control where 0% means no effect; nearly all actives have a fitted effect of over 65% in size
#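 ARE activation measured as luciferase luminescence (Steady-Glo, 30 min RT) in AREc32_Fluc cells after 24 hr compound exposure at 37 deg C, 5% CO2; cells seeded overnight at 1000/well in OPTI-MEM, 5% FBS.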
# A549 viability = Nrf2 qHTS screen for inhibitors: counterscreen for cytotoxicity; A549 ARE-Fluc cells, CellTiter-Fluor viability, 18-24 h; Potency, µM (highest dose often 46 µM), for the others: at the top dose activity change, negative = cytotoxicity, actives largely listed as inhibitors; 390,000 tested, 0.16% active; AID 504648, 2011; further: on the % scale 0 is the no-effect control and ±100 the full control effect
#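 Cytotoxicity counterscreen: CellTiter-Fluor fluorescence was measured in A549 ARE_Fluc cells after 18-24 h of compound exposure in a concentration series. The subsequent BugLite luminescent read reports ARE-luciferase activity.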
# HepG2 tox = qHTS for Inhibitors of TGF-b: Cytotox Counterscreen | HepG2 CAGA-GFP viability, ATP luminescence, 18 h | 410,000 tested, 0.76% active | Potency, µM (highest dose often 46.1 µM), for inactives: at the highest dose activity change, negative = cytotoxicity, most hits filed as cytotoxic
#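 HepG2 CAGA-GFP cells (1000/well, DMEM with 1% FBS) received compound, then TGF-beta at 500 pg/mL final, and were incubated 18 hours at 37 degrees C. Viability was read by CellTiter-Glo luminescence. Media-only wells were set as complete cell-killing and DMSO as no toxicity.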
# Numbers without * were called inactive; ? = inconclusive; · = no result given. The call rests on the fitted dose curve; in most records, active means well fitted curve in the direction sought with a large enough effect; inconclusive means small, poorly fitted or top-dose-only effect, or another doubt; inactive means no such curve, though single readings can be large; an effect the other way counts as inactive or inconclusive. Potency means the concentration at half of the fitted maximal effect.
SMILES,Nrf2 block,TGFb SMAD3 inh,Nrf2 activator,A549 viability,HepG2 tox
COc1ccccc1N1CCN(C(=O)CN(Cc2ccccc2)S(C)(=O)=O)CC1,21%,-1%,0%,-7%,-52%
CCCCNC1C(CC)C(CCC)C(C#N)(C#N)C1(C#N)C#N (configuration not stated),?,10µM*,13%,-14%,-54%
Fc1cccc(F)c1/C=N/Nc1ccccn1,?,?,?,8%,-25%
CC(=O)N[C@@H](C)c1nc2ccccc2n1CCCN1CCN(c2nc(-c3ccc(C)cc3)cs2)CC1,?,8.9µM*,-1%,-2%,-11%
c1ccc(Cc2nnc(SCc3nc(-c4cccs4)no3)n2-c2ccccc2)cc1,?,?,5%,-18%,-24%
O=C(NNc1ccccc1)NC(Cc1ccccc1)C(=O)O (configuration not stated),-1%,?,-1%,1%,-15%
COc1ccc(N2C(=O)C(CC(=O)Nc3ccccc3)N(Cc3cccs3)C2=O)cc1 (configuration not stated),11%,-3%,0%,-6%,-1%
CCOc1cc(/C=C2\CN(C)C/C(=C\c3ccc(O)c(OCC)c3)C2=O)ccc1O,21µM*,?,?,13µM*,-55%
CC(=O)OCC(=O)C1(O)CCC2C3CC(C)C4=CC(=O)C=CC4(C)C3(F)C(O)CC21C (configuration not stated),0.058µM*,16%,1%,4%,0%
CC1CCCN(C(=O)c2cccc(S(=O)(=O)Nc3cc(C(F)(F)F)ccc3Cl)c2)C1 (configuration not stated),-16%,?,-1%,-4%,-32%
NS(=O)(=O)c1ccc(CNC(=O)CCCSc2ccccc2)cc1,-11%,5%,0%,0%,4%
CCCC(=O)N(C1CC(C)C(C#N)(C#N)C1(C#N)C#N)N(C)C (configuration not stated),?,11µM*,-2%,?,-96%
O=C(Nc1cccc(C(=O)N2CCCc3ccccc32)c1)c1ccccc1,?,?,2%,-19%,0%
CCCc1cc(=O)[nH]c(SCC(=O)NC(=O)OCC)n1,6%,0%,0%,-1%,-3%
CS(=O)(=O)c1ccc(C(=O)OCC(=O)N2CCCC2)cc1[N+](=O)[O-],-10%,11µM*,·,-5%,-102%
COc1cc(C(c2sc3nc(C)nn3c2O)N2CC(C)OC(C)C2)cc(OC)c1OC (configuration not stated),-7%,-21%,0%,-1%,-38%
CCc1ccc(-c2cc(C)no2)cc1S(=O)(=O)NCCCN1CCN(c2ccccc2)CC1,13µM*,18µM*,1%,-28%,-21%
Cc1cc(C)nc(SCCCNCc2ccc(Br)cc2)n1,?,?,0%,-17%,-10%
O=C(CSc1nc2ccccc2nc1Cc1ccccc1)NCc1ccccc1Cl,·,2%,-1%,8%,4%
Cc1ccc(C)c2[nH]c(=O)c(CN(Cc3ccc4c(c3)OCO4)Cc3nnnn3Cc3ccco3)cc12,?,3%,3%,-6%,-20%
CCN(CC)S(=O)(=O)c1ccc(C)c(NC(=S)N2CCN(c3ccccn3)CC2)c1,?,-3%,0%,4%,-3%
CCN(c1ccccc1)S(=O)(=O)c1ccc(C(=O)Nc2nnc(COC)o2)cc1,23µM*,?,-1%,-16%,-39%
COc1cc(C(=O)NC2CCN(Cc3ccccc3)CC2)cc(Cl)c1OC,-16%,-7%,5%,-10%,-30%
O=C(c1cccs1)N(Cc1cccnc1)c1nc2c(Cl)cccc2s1,·,18µM*,4%,0%,-42%
Cc1ccccc1-c1nc(C(=O)NCC2CCCO2)cc2c1[nH]c1ccccc12 (configuration not stated),23µM*,-20%,3%,-10%,-5%
SMILES,Nrf2 block,TGFb SMAD3 inh,Nrf2 activator,A549 viability,HepG2 tox
Nc1nc(=S)c2[nH]cnc2[nH]1,?,?,-1%,-19%,1.4µM*
CCCCCc1c2c(cc(O)c1C(=O)O)OC(=O)c1c(cc(OC)cc1C(=O)CCCC)O2,11%,20µM*,1%,0%,-69%
COc1cc(/C=C(\C#N)c2ccccn2)ccc1OCc1ccccc1Cl,-19%,9%,-1%,4%,1%
CCOC(=O)C(=Cc1cc(=O)c(OC)co1)C(=O)OCC,9.2µM*,7.1µM*,-3%,15µM*,14µM*
CC1CCC(C(C)C)C(OC(=O)Cn2c(-c3ccc(Cl)cc3)[n+](C)c3ccccc32)C1 (configuration not stated),?,?,-3%,?,11µM*
Cc1ccc(C)c(NC(=O)c2cc(S(=O)(=O)NCCC3=CCCCC3)ccc2F)c1,·,?,1%,8%,-20%
CC(C)N1CCN(C2CSCCSC2)CC1CCO (configuration not stated),20%,7%,-1%,2%,4%
CS(=O)(=O)Nc1ccc(C(=O)Nc2cccc([N+](=O)[O-])c2)cc1,-16%,3%,6.3µM*,-5%,3%
CCCCCn1c(Sc2nc3ccccc3s2)nc2c1c(=O)[nH]c(=O)n2C,16µM*,-3%,8%,-10%,-24%
O=C1C=C(N2CCOCC2)c2cccc3cccc1c23,·,6%,?,·,-6%
O=C(OCc1c(F)cccc1Cl)c1cccc(S(=O)(=O)N2CCOCC2)c1,-11%,-4%,0%,-1%,-19%
COc1ccccc1NC(=O)c1c(C)cc(C)nc1SCC(=O)Nc1cccc(C)c1,?,10µM*,5%,-17%,-21%
O=C(O)CNC(=O)C1CCCN1C(=O)CNC(=O)OCc1ccccc1 (configuration not stated),10%,15%,0%,2%,4%
O=C(NNC(=O)C(c1ccccc1)c1ccccc1)c1ccccn1,15µM*,?,13%,?,-21%
Cc1ccc(C(=O)OCC(=O)Nc2cccc(S(=O)(=O)N3CCOCC3)c2)o1,-4%,5%,1%,1%,8%
COC(=O)c1ccc(C)c(NC(=S)NCc2ccc(Cl)cc2)c1,0%,-2%,0%,11%,-5%
O=C(Nc1ccc2nc(SCC(=O)N3CCCC3)sc2c1)c1cccc(Br)c1,18µM*,-10%,5%,-27%,-33%
O=C1NC(c2cccc(Br)c2)=N/C1=C\c1ccco1,?,-26%,8.9µM*,-13%,-7%
